Experimental data reported in PubChem BioAssay (EPA / NIEHS).
Values joined by “and” are separate entries in the source; they are usually repeats but may differ in a detail not shown here. Equal entries are not always repeated. Some compounds were tested as several samples or in several runs, with calls that do not always agree. Active and inactive are the calls of the source. How the source made its calls: active means hit-call score of the fitted dose curve at least 0.9, where 1 is the maximum; inactive means score below 0.9.

What was measured:
[1] = read-out: Interleukin-8 (IL8), CXCL8 (gene 3576); experiment: BSK_KF3CT_IL8: BioMAP Diversity Plus: KF3CT Assay for Interleukin-8 (IL8) Biomarker Activity (AID 2284254); details: primary human keratinocytes with fibroblasts
Summary of the method: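 Human keratinocyte/foreskin fibroblast co-culture dosed 24 h; IL-8 measured by ELISA relative to DMSO. Parallel cultures stained with SRB for total protein to flag cytotoxicity.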

[2] = read-out: Macrophage Inflammatory Protein-1 Alpha (MIP1a), CCL3 (gene 6348); experiment: BSK_IMphg_MIP1a: BioMAP Diversity Plus: IMphg Assay for Macrophage Inflammatory Protein-1 Alpha (MIP1a) Biomarker Activity (AID 2284255); details: primary human endothelial cells with macrophages
Summary of the method: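 Co-culture of human venular endothelial cells and macrophages exposed to compounds for 24 h; MIP-1a measured by ELISA relative to DMSO. Cytotoxicity assessed in parallel cultures by sulforhodamine B total-protein staining at 560 nm.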

[3] = read-out: Plasminogen activator inhibitor-1 (PAI1), SERPINE1 (gene 5054); experiment: BSK_MyoF_PAI1: BioMAP Diversity Plus: MyoF Assay for Plasminogen activator inhibitor-1 (PAI1) Biomarker Activity (AID 2284256); details: primary human lung fibroblasts
Summary of the method: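 Primary human lung fibroblasts treated with chemical for 24 h; PAI-1 levels quantified by ELISA relative to DMSO. Cytotoxicity was assessed in parallel cultures by SRB total-protein staining (0.1% SRB after 10% TCA fixation, 560 nm).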

[4] = read-out: CD69, CD69 (gene 969); experiment: BSK_IMphg_CD69: BioMAP Diversity Plus: IMphg Assay for CD69 Biomarker Activity (AID 2284257); details: primary human endothelial cells with macrophages
Summary of the method: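 Human venular endothelial cells co-cultured with macrophages; CD69 quantified by ELISA 24 h after compound addition. Activity fitted in the positive direction relative to DMSO baseline; cytotoxicity tracked in parallel cultures via SRB total-protein staining.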

[5] = read-out: Eotaxin 3, CCL26 (gene 10344); experiment: BSK_BF4T_Eotaxin3: BioMAP Diversity Plus: BF4T Assay for Eotaxin 3 Biomarker Activity (AID 2284258); details: primary human bronchial epithelial cells with fibroblasts
Summary of the method: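 Co-culture of human bronchial epithelial cells and dermal fibroblasts, exposed to chemicals for 24 h versus DMSO. Eotaxin-3 quantified by ELISA; cytotoxicity checked in parallel cultures by sulforhodamine B total-protein staining.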

[6] = read-out: Monocyte Chemoattractant Protein-1 (MCP1), CCL2 (gene 6347); experiment: BSK_BF4T_MCP1: BioMAP Diversity Plus: BF4T Assay for Monocyte Chemoattractant Protein-1 (MCP1) Biomarker Activity (AID 2284259); details: primary human bronchial epithelial cells with fibroblasts
Summary of the method: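 Co-culture of bronchial epithelial cells and dermal fibroblasts dosed with chemical; MCP-1 measured by ELISA 24 h later. Activity fitted in positive direction versus DMSO; cytotoxicity checked by SRB staining in parallel cultures.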

[7] = read-out: Interleukin-8 (IL8), CXCL8 (gene 3576); experiment: BSK_MyoF_IL8: BioMAP Diversity Plus: MyoF Assay for Interleukin-8 (IL8) Biomarker Activity (AID 2284261); details: primary human lung fibroblasts
Summary of the method: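 Human lung fibroblast (MyoF system) cultures dosed for 24 h, then IL-8 measured by ELISA. Response taken relative to DMSO; parallel SRB total-protein staining for cytotoxicity.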

[8] = read-out: CD90, THY1 (gene 7070); experiment: BSK_BF4T_CD90: BioMAP Diversity Plus: BF4T Assay for CD90 Biomarker Activity (AID 2284262); details: primary human bronchial epithelial cells with fibroblasts
Summary of the method: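 Co-culture of human bronchial epithelial cells and dermal fibroblasts, 24 h compound exposure. Cell-surface CD90 measured by ELISA relative to DMSO; parallel SRB total-protein staining for cytotoxicity.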

[9] = read-out: Interleukin-8 (IL8), CXCL8 (gene 3576); experiment: BSK_BF4T_IL8: BioMAP Diversity Plus: BF4T Assay for Interleukin-8 (IL8) Biomarker Activity (AID 2284263); details: primary human bronchial epithelial cells with fibroblasts
Summary of the method: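 Human bronchial epithelial cells with dermal fibroblasts co-culture; IL-8 measured by ELISA 24 hours after dosing, fitted vs DMSO. Cytotoxicity tracked in parallel cultures by SRB total-protein staining.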

[10] = read-out: Interleukin-1 alpha (IL1a), IL1A (gene 3552); experiment: BSK_BF4T_IL1a: BioMAP Diversity Plus: BF4T Assay for Interleukin-1 alpha (IL1a) Biomarker Activity (AID 2284264); details: primary human bronchial epithelial cells with fibroblasts
Summary of the method: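 Human bronchial epithelial cells co-cultured with dermal fibroblasts, dosed and read at 24 h. Secreted/surface IL-1α quantified by ELISA; gain-of-signal fitted relative to DMSO baseline. Parallel SRB total-protein staining tracked cytotoxicity.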

[11] = read-out: Decorin, DCN (gene 1634); experiment: BSK_MyoF_Decorin: BioMAP Diversity Plus: MyoF Assay for Decorin Biomarker Activity (AID 2284265); details: primary human lung fibroblasts
Summary of the method: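 Human lung fibroblast cultures were dosed for 24 h, and decorin was then measured by ELISA. Parallel cultures were stained with sulforhodamine B for total protein as a cytotoxicity check. Gain of signal was fitted relative to DMSO.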

[12] = read-out: KRT18 (gene 3875); experiment: BSK_BF4T_Keratin818: BioMAP Diversity Plus: BF4T Assay for Keratin 818 Biomarker Activity (AID 2284266); details: primary human bronchial epithelial cells with fibroblasts
Summary of the method: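 Co-culture of human bronchial epithelial cells and dermal fibroblasts, chemical exposure 24 h. Keratin 8/18 measured by ELISA; positive-direction fit vs DMSO. SRB total protein run in parallel cultures for cytotoxicity.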

[13] = BSK_MyoF_SRB: Viability Assessment in the BioMAP Diversity Plus: MyoF Assay (AID 2284267); details: primary human lung fibroblasts;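 further: total protein by SRB absorbance in parallel cultures as cytotoxicity measure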
Summary of the method: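 Human lung fibroblasts dosed with chemical and assessed 24 h later for overt cytotoxicity in parallel cultures. Total protein quantified by sulforhodamine B staining (0.1% SRB after 10% TCA fixation), read at 560 nm, analysed in positive direction versus DMSO baseline.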

[14] = read-out: Matrix Metallopeptidase 1 (MMP1), MMP1 (gene 4312); experiment: BSK_MyoF_MMP1: BioMAP Diversity Plus: MyoF Assay for Matrix Metallopeptidase 1 (MMP1) Biomarker Activity (AID 2284268); details: primary human lung fibroblasts
Summary of the method: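 Human lung fibroblast primary cells; MMP1 measured by ELISA 24 h after dosing, fitted in the positive direction relative to DMSO. Parallel SRB staining (0.1%, after 10% TCA fixation, 560 nm) assesses overt cytotoxicity.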

[15] = read-out: TIMP metallopeptidase inhibitor 1 (TIMP1), TIMP1 (gene 7076); experiment: BSK_MyoF_TIMP1: BioMAP Diversity Plus: MyoF Assay for TIMP metallopeptidase inhibitor 1 (TIMP1) Biomarker Activity (AID 2284269); details: primary human lung fibroblasts
Summary of the method: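 ELISA quantified TIMP-1 levels after 24 h dosing of primary human lung fibroblasts, with DMSO as baseline. Parallel SRB total protein staining (0.1% SRB after TCA fixation, 560 nm) flagged overt cytotoxicity.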

[16] = read-out: Matrix Metallopeptidase 1 (MMP1), MMP1 (gene 4312); experiment: BSK_BF4T_MMP1: BioMAP Diversity Plus: BF4T Assay for Matrix Metallopeptidase 1 (MMP1) Biomarker Activity (AID 2284270); details: primary human bronchial epithelial cells with fibroblasts
Summary of the method: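 Co-culture of human bronchial epithelial cells and dermal fibroblasts; MMP-1 levels measured by ELISA 24 hours after chemical dosing, relative to DMSO. Cytotoxicity checked in parallel cultures by SRB total-protein staining.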

[17] = read-out: Matrix Metallopeptidase 3 (MMP3), MMP3 (gene 4314); experiment: BSK_BF4T_MMP3: BioMAP Diversity Plus: BF4T Assay for Matrix Metallopeptidase 3 (MMP3) Biomarker Activity (AID 2284271); details: primary human bronchial epithelial cells with fibroblasts
Summary of the method: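 Co-culture of human bronchial epithelial cells and dermal fibroblasts dosed 24 h; MMP-3 measured by ELISA, positive-direction fit versus DMSO. Cytotoxicity tracked by SRB total-protein staining (560 nm) in parallel cultures.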

[18] = read-out: Tissue plasminogen activator (tPA), PLAT (gene 5327); experiment: BSK_BF4T_tPA: BioMAP Diversity Plus: BF4T Assay for Tissue plasminogen activator (tPA) Biomarker Activity (AID 2284272); details: primary human bronchial epithelial cells with fibroblasts
Summary of the method: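 tPA level quantified by ELISA at 24 h post-treatment in bronchial epithelial/dermal fibroblast co-cultures, gain of signal scored against DMSO baseline. Parallel cultures stained with 0.1% SRB (560 nm) to flag overt cytotoxicity.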

[19] = read-out: Plasminogen Activator Inhibitor-1 (PAI1), SERPINE1 (gene 5054); experiment: BSK_BF4T_PAI1: BioMAP Diversity Plus: BF4T Assay for Plasminogen Activator Inhibitor-1 (PAI1) Biomarker Activity (AID 2284273); details: primary human bronchial epithelial cells with fibroblasts
Summary of the method: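 Co-culture of human bronchial epithelial cells and dermal fibroblasts exposed to compound for 24 h. PAI-1 measured by ELISA; activity fitted in positive direction versus DMSO. Parallel SRB staining assessed overt cytotoxicity.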

[20] = read-out: Intercellular Adhesion Molecule 1 (ICAM1), ICAM1 (gene 3383); experiment: BSK_BF4T_ICAM1: BioMAP Diversity Plus: BF4T Assay for Intercellular Adhesion Molecule 1 (ICAM1) Biomarker Activity (AID 2284260); details: primary human bronchial epithelial cells with fibroblasts
Summary of the method: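 Co-culture of human bronchial epithelial cells and dermal fibroblasts exposed 24 h to chemical; cell-surface ICAM-1 quantified by ELISA. Parallel SRB total-protein staining assessed cytotoxicity; activity fitted relative to DMSO.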

Measured: AC50

C=CC(=O)OCC(F)(F)C(F)(F)C(F)(F)C(F)(F)C(F)(F)C(F)(F)C(F)(F)F
inactive: [1] | [2] | [3] | [4] | [5] | [6] | [7] | [8] | [9] | [10] | [11] | [12] | [13] | [14] | [15] | [16] | [17] | [18]

O=C(O)C=C(C(F)(F)F)C(F)(F)F
inactive: [1] | [2] | [3] | [4] | [5] | [6] | [7] | [8] | [9] | [10] | [11] | [12] | [13] | [14] | [15] | [16] | [19]
active: [5] 10.8 µM | [18] 8.23 µM and 1.27 µM

O=C(O)C(F)(F)C(F)(F)C(F)(F)C(F)(F)C(F)(F)C(F)(F)C(F)(F)C(F)(F)Cl
active: [1] 55.2 µM and 45.8 µM | [2] 37.3 µM | [3] 48.2 µM and 48.5 µM | [4] 41.5 µM and 30 µM | [5] 8.26 µM and 1.05 µM | [6] 40.4 µM and 45.9 µM | [20] 41.4 µM and 40 µM | [8] 30 µM | [9] 51.9 µM and 50.3 µM | [10] 45.2 µM and 44 µM | [11] 21.3 µM | [12] 45 µM and 49.7 µM | [13] 30.9 µM and 35.5 µM | [14] 51.5 µM | [15] 30 µM and 47.9 µM | [16] 48.7 µM and 55 µM | [18] 10.7 µM and 5.95 µM
inactive: [2] | [7] | [8] | [11] | [14]

O=C(O)C(F)(F)C(F)(F)F
inactive: [1] | [2] | [3] | [4] | [5] | [6] | [7] | [8] | [9] | [10] | [11] | [12] | [13] | [14] | [15] | [16] | [18]
active: [6] 48 µM

FC(F)(F)C(F)(F)C(F)(F)C(F)(F)C(F)(F)C(F)(F)C(F)(F)I
inactive: [1] | [2] | [3] | [4] | [5] | [6] | [7] | [8] | [9] | [10] | [11] | [12] | [15] | [16] | [18]
active: [9] 52.7 nM | [13] 4.81 µM and 4.71 µM | [14] 2.4 µM and 2.55 µM
